Source: PubChem
Compounds with a hit are over-represented: about 2.2% of the library has one in this group of screens.
HIF-2a block = blocks HIF-2a reporter activity | 786-0 RCC cells HIF-2a reporter, luciferase luminescence, overnight | inhibition, % at 18.8 µM | 360,000 compounds, 0.72% hits | AID 624352;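 active = inhibition of the luminescence signal of 40% or more relative to plate controls, in a single-dose primary screen at 18.75 µM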
KKLEB cytotox = reduces viability of KKLEB cystic fibrosis airway cells | KKLEB CF airway cells viability, ATPlite luminescence, overnight; active compounds read low; cells stimulated with P. aeruginosa culture filtrate | activity change (cytotoxicity), % at 5 µM | 360,000 compounds, 0.36% hits;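 active = corrected activity change at or below -50% at 5 µM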
C8 TRAIL sens = caspase-8 TRAIL sensitization. 360,000 compounds, 1% hits. inhibition (viability loss, TRAIL sensitization), % at 10 µM. NB7+C8 cells + TRAIL, ATPlite viability luminescence;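 active = compounds causing at least 50% loss of cell viability in the single-dose screen, relative to plate controls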
iPSC survival up = enhancers of human iPSC single-cell survival. hiPSC single-cell survival, ATPlite luminescence; 100% = ROCK inhibitor wells, 0% = DMSO. survival enhancement, % at 20 µM. 360,000 compounds, 0.044% hits; in the data active = survival enhancement above about 18%;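 note: cells exposed to compounds for 16 hours before the ATP read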
PPC-1+TRAIL kill = compounds killing PPC-1 cancer cells with TRAIL present (potentiator screen, no TRAIL-free arm); PPC-1 cells + TRAIL, ATPLite viability luminescence; 220,000 compounds, 0.41% hits; cell killing (% activity), % at 4 µM or 5 µM;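 active = cell killing above 50% in the first pass at 4 µM, then a duplicate retest at 5 µM averaging 50% or more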;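 note: plate controls were cells with TRAIL plus DMSO for no effect and medium-only wells lacking cells for full effect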
CF NFkB inh = cystic fibrosis NF-kB activation inhibition. AID 588850. inhibition, % at 5 µM. 360,000 compounds, 0.86% hits. KKLEB NF-kB-GFP reporter, PAF-induced, GFP fluorescence overnight;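 active = at least 50% inhibition at 5 µM, scaled per plate between neutral and stimulator controls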;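 note: PAF is a Pseudomonas aeruginosa culture filtrate used as stimulus; plate controls were PAF-stimulated DMSO wells for no effect and unstimulated DMSO wells for full effect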
An asterisk follows results filed as active; x = no result shown.

SMILES	HIF-2a block	KKLEB cytotox	C8 TRAIL sens	iPSC survival up	PPC-1+TRAIL kill	CF NFkB inh
CCC(=O)c1ccc(/C=C/c2nc3ccccc3n2C)o1	-176	-9	51*	-4	8	-27
c1ccc(-c2cc(-c3nc(-c4ccccn4)no3)c3ccccc3n2)cc1	-17	2	8	6	x	-24
CC(c1ccccc1)N1C(=O)c2ccc(C(=O)NCc3cccnc3)cc2C1=O (centres undefined)	8	6	-22	0	x	-6
COc1ccc(CC2=C(O)c3ccccc3C(=O)C2=O)cc1	5	-9	-3	-1	x	-3
Cc1ccc(NC(=O)c2ccc(N/N=C/c3cccc(O)c3)c([N+](=O)[O-])c2)cc1	-12	-17	44	0	53*	20
COC(=O)c1nn(-c2ccc(-c3ccccc3)cc2)cc1O	-174	6	58*	-3	7	-8
COc1cc2c3nnc(-c4ccc(F)cc4)c-3cn(Cc3ccc(C)cc3)c2cc1OC	-1	-12	84*	-2	15	-94
CSc1nnnn1-c1ccc(Cl)cc1	23	-7	-18	0	20	0
NC(=O)Oc1cccc(OC(N)=O)c1	10	-4	11	0	-18	7
O=C(CSc1nnc(NC(=O)c2ccccc2)s1)NCc1ccco1	-52	7	61*	-1	x	-12
Cc1cc(NC(=O)CCS(=O)(=O)c2nc(-c3ccccc3)cc(C(F)(F)F)n2)no1	65*	-33	-2	-6	1	76*
O=C(NNC(=O)c1ccccc1-n1cccc1)c1ccc(Cl)nc1	12	-14	-1	-2	x	8
NS(=O)(=O)c1ccc(CNC(=O)Cc2ccc(S(=O)(=O)N3CCOCC3)s2)cc1	-2	10	3	1	x	14
CC(=O)OCC(=O)[C@@]1(O)CC[C@H]2[C@@H]3CCC4=CC(=O)C=C[C@]4(C)[C@@]3(F)[C@@H](O)C[C@@]21C	23	-16	5	2	x	65*
Cc1ccc(OC(=O)c2oc3ccc(F)cc3c2C)c(C)c1	-114	-69*	11	1	25	53*
CC(C)Oc1ccc(C(=O)Nc2nc3ccccc3[nH]2)cc1	55*	-50*	92*	0	x	-12
O=C1/C(=C/N(C(=O)c2ccco2)c2ccc(Cl)cc2)Sc2ccccc21	-33	-9	55*	-1	31	-20
CCc1cc[n+](C2=C([O-])c3ccccc3C(=O)/C2=N\S(=O)(=O)c2cccs2)cc1	-32	-25	41	-3	18	74*
Cc1[nH]n(-c2cccc3ccccc23)c(=O)c1/C=N/NC(=O)c1cccc([N+](=O)[O-])c1	-18	-1	13	0	14	3
COc1ccc(Cl)cc1NC(=O)c1cc(-c2ccccc2O)n[nH]1	-50	9	15	-1	35	-2
Cc1nc2c(-c3ccccc3)cnn2c(N)c1-c1ccccc1	32	-65*	84*	-1	x	-15
NC1=C(Cl)C(=O)c2ccc(S(N)(=O)=O)cc2C1=O	97*	-95*	92*	-6	x	89*
Cc1csc(NC(=O)c2ccc(OCC3CCCO3)cc2)n1 (centres undefined)	-23	-13	54*	-1	32	-3
Nc1ccc(N=Nc2ccccc2)c(N)n1	-328	-10	-1	-3	21	63*
COc1ccc2nc(-c3ccc(F)cc3)sc2c1	-61	-15	65*	-4	x	-8
SMILES	HIF-2a block	KKLEB cytotox	C8 TRAIL sens	iPSC survival up	PPC-1+TRAIL kill	CF NFkB inh
Nc1c(Cl)ncnc1N/N=C/c1ccc2ccccc2n1	-162	-10	43	-3	62*	-23
O=C(Nc1nc2cc3c(cc2s1)OCO3)c1ccc(N2C(=O)CCC2=O)cc1	-22	4	3	0	-3	-4
Cc1ccc2nc(-c3sc4nc(C)cc(C)c4c3N)[nH]c2c1	-104	-24	56*	-4	31	1
Cc1ccc(-c2csc(SCC(=O)c3c(N)n(C4CC4)c(=O)[nH]c3=O)n2)cc1	-2	8	-1	-1	x	-8
Cc1cc(C)c(C(=O)Nc2ccc3c(c2)OCCO3)c(C)c1	-152	-18	0	3	x	16
N#CC(=C1C=CC(=NO)C(Cl)=C1)c1ccccc1	-46	-6	4	-2	x	50*
CC(=O)N(Cc1ccc(F)cc1)C1=C(NCc2ccccc2)C(=O)c2ccccc2C1=O	68*	-53*	97*	-4	46	92*
CS(=O)(=O)c1ccc(Oc2ccc(-c3nnco3)cc2)c([N+](=O)[O-])c1	9	5	-20	-1	x	12
COC(=O)CCc1c(C)c(C(=O)c2cc(OC)c(OC)c(OC)c2)c2ccccn12	0	-3	21	0	x	-6
Cc1ccc(C)c(S(=O)(=O)NCCN2CCOCC2)c1	4	-7	13	0	x	16
NNC(=O)c1cccc(O)c1	2	10	0	0	9	-2
COc1ccc2[nH]c(=O)c(CN(Cc3cccs3)S(=O)(=O)c3c(C)ccc4nsnc34)cc2c1	1	-21	25	6	-3	97*
Clc1ccc(Sc2oc(/C=N/n3cnnc3)cc2Br)cc1	12	-6	-3	-1	-6	5
CNC(=O)NC(=O)COc1ccc2oc3c(c2c1)CCCC3	-101	5	0	0	x	9
CCSc1nnc(NC(=O)CSc2nc3c(cc2C#N)CCCC3)s1	-238	-2	39	-2	31	-30
Cc1ccc(C)c(S(=O)(=O)N2CCCCC2CCNC(=O)C(=O)NC2CC2)c1 (centres undefined)	24	-20	1	1	x	14
COc1ccc(C(=O)/C=C/C(=O)N(Cc2ccccc2OC)C(C(=O)NC2CCCCC2)c2ccncc2)c(O)c1 (centres undefined)	20	2	-7	0	-14	-3
COc1ccc(C2CC(c3cccs3)=NN2C(=O)CSC2=NN3CCCC(=O)N=C3S2)cc1 (centres undefined)	-31	8	27	4	14	23
O=C(N/N=C/c1cccc(OC(=O)c2ccco2)c1)c1ccc(F)cc1	-167	5	71*	-4	44	0
CN(C)S(=O)(=O)c1ccc(Cl)c(NC(=O)COC(=O)CCC2CCCCC2)c1	-3	0	4	0	x	-5
Cc1c(Cc2ccccc2)sc(NC(=O)C(C)(C)C)c1C(N)=O	11	-11	3	1	8	6
Cc1ccc(S(=O)(=O)N[C@H](C(=O)OCC(=O)NC(=O)NCc2ccco2)C(C)C)cc1	0	15	3	24*	x	-24
COc1ccc2nc(C)cc(Sc3nc4ccccc4s3)c2c1	33	-44	26	-1	17	64*
